According to PubChem BioAssay:
Calls of active or inactive are those of the source. Unless noted, how the calls were made is not given here.

How the values were obtained:
[1] = A549 cell viability effects, profiling panel, calcein-AM fluorescence, 48 h, basal (AID 1162); conditions: higher = more signal; further: test concentration not given here
[2] = adipocyte viability effects, profiling panel, cell-based, 3T3-L1 adipocytes, calcein-AM fluorescence, 48 h, basal (AID 1163); conditions: 3T3-L1 adipocytes viability, higher = more signal; further: test concentration not given here
[3] = HepG2 cell viability effects, profiling panel, calcein-AM fluorescence, 48 h, basal (AID 1164); conditions: higher = more signal; further: test concentration not given here
[4] = MM1S cell viability effects, profiling panel, calcein-AM fluorescence, 48 h, basal (AID 1165); conditions: higher = more signal;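 further: viability of MM1S multiple myeloma cells under basal unstimulated conditions; test concentration not given here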
[5] = basal RPMI8226 viability, no added stimulus, profiling panel, cell-based, calcein-AM fluorescence, 48 h, PK04 Diversity Set (AID 1166); conditions: RPMI8226 myeloma viability, higher = more signal;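 further: cells grown under basal conditions without added stimulus; test concentration not given here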
[6] = basal HepG2 mitochondrial membrane potential changes, profiling panel, cell-based, JC-1 fluorescence, 24 h, 100 nL compound (AID 1167); conditions: higher = more signal; further: test concentration not given here
[7] = basal 3T3-L1 adipocyte mitochondrial potential changes, profiling panel, cell-based, JC-1 fluorescence, 3T3-L1 adipocytes, 24 h, 100 nL compound (AID 1168); conditions: JC-1 mitochondrial fluorescence, higher = more signal, called active from +8 up or from −8 down; further: test concentration not given here
[8] = basal RPMI8226 mitochondrial membrane potential changes, profiling panel, cell-based, JC-1 fluorescence, 24 h, 100 nL compound (AID 1169); conditions: RPMI8226 myeloma, JC-1 mitochondrial potential fluorescence, higher = more signal; further: test concentration not given here
[9] = basal MM1S mitochondrial membrane potential changes, profiling panel, cell-based, JC-1 fluorescence, 24 h, 100 nL compound (AID 1170); conditions: higher = more signal; further: test concentration not given here
[10] = A549 lung cancer cell viability effects, profiling panel, resazurin fluorescence, 24 h, PK04 Diversity Set (AID 1171); conditions: higher = more signal, called active from +8 up or from −8 down; further: test concentration not given here
[11] = HepG2 liver cancer cell viability effects, profiling panel, resazurin fluorescence, 24 h, PK04 Diversity Set (AID 1172); conditions: higher = more signal; further: test concentration not given here
[12] = basal S. cerevisiae growth modulation, no modifier, primary screen, OD600, strain BY4716, 24 h, basal condition (AID 1173); conditions: OD600, 24 h, higher = more signal, called active from +8 up or from −8 down
[13] = MM1S myeloma cell viability, profiling panel, resazurin fluorescence, basal, 24 h, PK04 Diversity Set (AID 1174); conditions: higher = more signal, called active from +8 up or from −8 down;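 further: MM1S multiple myeloma cell line; test concentration not given here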
[14] = target: Dihydroorotate dehydrogenase (quinone), mitochondrial (Plasmodium falciparum (isolate 3D7)) (UniProt Q08210); experiment: PfDHODH enzyme inhibitors, primary screen, biochemical, C-terminal His tag, absorbance 600 nm (AID 1175); conditions: DCIP absorbance 600 nm, higher = more signal, called active from +8 up or from −8 down;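 further: recombinant parasite enzyme with a five histidine tag at its C terminus; test concentration not given here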
[15] = P. aeruginosa biofilm formation inhibitors, primary screen, strain PAO1, LB-PBS medium, absorbance 600 nm (AID 1176); further: test concentration not given here; conditions: P. aeruginosa PAO1 growth/biofilm, A600, 12 h; higher = more signal
[16] = S. cerevisiae RM11-1a growth modifiers, primary screen, strain RM11-1a, OD600, basal, 24 h (AID 1177); conditions: OD600, 24 h, higher = more signal, called active from +8 up or from −8 down;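 further: cultures grown under basal conditions with no added stressor; test concentration not given here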
[17] = E. coli acrAB mutant growth effects, primary screen, E. coli filamentation inducers, strain DRC39, OD650, 24 h (AID 1178); conditions: higher = more signal, called active from +8 up or from −8 down;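 further: growth measured as culture turbidity by optical density at 650 nm; test concentration not given here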
[18] = E. coli acrAB mutant growth effects, primary screen, E. coli filamentation inducers, strain DRC39, OD650, 48 h (AID 1179);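 further: screen aims at cell division blockers that make cells filament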; conditions: E. coli DRC39 delta-acrAB growth, higher = more signal, called active from +8 up or from −8 down
[19] = RPMI8226 myeloma cell viability, profiling panel, resazurin fluorescence, basal, 24 h, PK04 Diversity Set (AID 1180); conditions: higher = more signal;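 further: RPMI8826 multiple myeloma cell line at 5000 cells per well; test concentration not given here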
[20] = target: E3 ubiquitin-protein ligase XIAP (Homo sapiens) (UniProt P98170); experiment: XIAP binders, primary screen, biophysical, small-molecule microarray, fluorescence 635 nm (AID 1181); conditions: small-molecule microarray binding, higher = more signal;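 further: score merges 667 nm emission and signal to noise over triplicate slides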
E3 ubiquitin-protein ligase XIAP (Homo sapiens), sequence (P98170 whole entry, looked up): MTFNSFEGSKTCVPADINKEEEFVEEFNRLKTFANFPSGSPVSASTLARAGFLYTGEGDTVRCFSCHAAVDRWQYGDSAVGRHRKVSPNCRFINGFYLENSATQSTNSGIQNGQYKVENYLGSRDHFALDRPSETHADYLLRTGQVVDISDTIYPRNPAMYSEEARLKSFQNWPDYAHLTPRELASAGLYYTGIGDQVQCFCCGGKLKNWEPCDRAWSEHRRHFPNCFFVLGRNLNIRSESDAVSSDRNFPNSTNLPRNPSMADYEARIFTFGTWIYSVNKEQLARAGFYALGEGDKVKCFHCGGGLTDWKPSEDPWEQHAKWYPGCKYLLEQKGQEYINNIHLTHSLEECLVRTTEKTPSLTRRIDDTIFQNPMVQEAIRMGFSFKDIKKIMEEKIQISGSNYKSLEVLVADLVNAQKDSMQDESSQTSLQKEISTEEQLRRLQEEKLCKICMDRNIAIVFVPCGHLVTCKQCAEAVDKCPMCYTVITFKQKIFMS

Dihydroorotate dehydrogenase (quinone), mitochondrial (Plasmodium falciparum (isolate 3D7)), sequence (Q08210 whole entry, looked up): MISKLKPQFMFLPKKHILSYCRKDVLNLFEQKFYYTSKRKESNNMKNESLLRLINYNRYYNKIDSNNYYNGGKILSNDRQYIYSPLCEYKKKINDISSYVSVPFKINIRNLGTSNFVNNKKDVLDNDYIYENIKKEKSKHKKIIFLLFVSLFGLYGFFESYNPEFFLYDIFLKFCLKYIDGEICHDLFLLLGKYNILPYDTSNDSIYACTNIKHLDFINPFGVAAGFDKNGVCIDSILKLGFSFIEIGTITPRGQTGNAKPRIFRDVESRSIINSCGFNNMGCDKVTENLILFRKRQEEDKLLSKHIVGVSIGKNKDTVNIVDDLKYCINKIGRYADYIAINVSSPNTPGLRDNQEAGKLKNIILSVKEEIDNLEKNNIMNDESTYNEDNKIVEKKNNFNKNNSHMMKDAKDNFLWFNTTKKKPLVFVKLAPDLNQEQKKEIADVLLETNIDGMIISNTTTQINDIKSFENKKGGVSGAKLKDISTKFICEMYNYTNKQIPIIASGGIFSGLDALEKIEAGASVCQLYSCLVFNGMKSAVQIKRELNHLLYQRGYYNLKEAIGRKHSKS

Compound COc1ccc([Si](C)(C)[C@H]2[C@H](CCO)O[C@@]3(C(=O)N(Cc4ccccc4)c4ccc(N5C(=O)COc6ccccc65)cc43)[C@@H]2C)cc1 has a z-score [1] of -0.831, a z-score [2] of 0.281 and a z-score [3] of -3.01. It also gave a z-score [4] of -3, a z-score [5] of -3.25 and a z-score [6] of -0.111. For the same compound, the z-score [7] was 1.46 (inactive), the z-score [8] was -0.855 and the z-score [9] was -1.47. The z-score [10] was -1.74 (inactive), the z-score [11] was -0.981 and the z-score [12] was 0.0662 (inactive). For the same compound, the z-score [13] was -2.72 (inactive), the composite z-score [14] was 0.0861 (inactive) and the z-score [15] was 1.31 (inactive). The z-score [16] was 3.06 (inactive), the z-score [17] was 1.2 (inactive) and the z-score [18] was 0.433 (inactive). For the same compound, the z-score [19] was -3.14 and the composite z-score [20] was -0.0622.

With [N-]=[N+]=NCc1ccccc1[C@H]1OC(c2ccc(OCCCO)cc2)=N[C@@]1(Cc1ccccc1)C(=O)O the z-score [1] was 1.17, the z-score [2] was -1.06 and the z-score [3] was 0.991. It also gave a z-score [4] of 0.791, a z-score [5] of 0.465 and a z-score [6] of -0.0179. The z-score [7] was 0.241 (inactive), the z-score [8] was -0.491 and the z-score [9] was -0.804. The z-score [10] was 0.932 (inactive), the z-score [11] was 1.31 and the z-score [12] was -3.06 (inactive). The z-score [13] was -0.967 (inactive), the composite z-score [14] was -0.055 (inactive) and the z-score [15] was -0.0862 (inactive). For the same compound, the z-score [16] was 0.816 (inactive), the z-score [17] was -1.13 (inactive) and the z-score [18] was -0.835 (inactive). For the same compound, the z-score [19] was 0.273 and the composite z-score [20] was -0.205.

Compound C[N+](C)(C)CCCC[C@@H]1NC(=O)[C@H]2C[C@@H](C(=O)O)[C@@H](c3cccc(OCCO)c3)N2C1=O has a z-score [1] of 0.244, a z-score [2] of -0.552 and a z-score [3] of 0.438. It also gave a z-score [4] of 0.797, a z-score [5] of 0.91 and a z-score [6] of 2.37. For the same compound, the z-score [7] was -0.448 (inactive), the z-score [8] was -0.741 and the z-score [9] was -0.631. For the same compound, the z-score [10] was -0.141 (inactive), the z-score [11] was 0.352 and the z-score [12] was -1.32 (inactive). For the same compound, the z-score [13] was 0.644 (inactive), the composite z-score [14] was 0.16 (inactive) and the z-score [15] was 0.0751 (inactive). For the same compound, the z-score [16] was -0.625 (inactive), the z-score [17] was 0.406 (inactive) and the z-score [18] was 0.871 (inactive). The z-score [19] was 0.773 and the composite z-score [20] was 0.353.

In the case of COCCCNC(=O)[C@@]1(C)c2ccccc2C(=O)N(Cc2ccccc2)[C@H]1c1ccc(CO)cc1, the z-score [1] is reported as 0.587, the z-score [2] is reported as 0.928 and the z-score [3] is reported as -0.0853. The z-score [4] was -0.174, the z-score [5] was -2.12 and the z-score [6] was 0.548. For the same compound, the z-score [7] was -1.39 (inactive), the z-score [8] was -0.648 and the z-score [9] was -0.514. For the same compound, the z-score [10] was 0.22 (inactive), the z-score [11] was -0.0127 and the z-score [12] was -0.552 (inactive). The z-score [13] was 0.392 (inactive), the composite z-score [14] was -0.121 (inactive) and the z-score [15] was 0.745 (inactive). The z-score [16] was -0.755 (inactive), the z-score [17] was -0.157 (inactive) and the z-score [18] was -0.275 (inactive). The z-score [19] was -0.153 and the composite z-score [20] was -0.0304.

[N-]=[N+]=NCc1ccccc1C[C@@]1(C(=O)NCc2ccccc2)N=C(c2ccc(OCCCO)cc2)O[C@@H]1c1ccccc1CN=[N+]=[N-] showed a z-score [1] of -0.293, a z-score [2] of -0.0193 and a z-score [3] of 0.236. It also gave a z-score [4] of -0.645, a z-score [5] of -1.13 and a z-score [6] of 0.0212. The z-score [7] was -0.835 (inactive), the z-score [8] was -0.66 and the z-score [9] was -1.32. The z-score [10] was 1.01 (inactive), the z-score [11] was -0.594 and the z-score [12] was 0.548 (inactive). For the same compound, the z-score [13] was -0.709 (inactive), the composite z-score [14] was -0.067 (inactive) and the z-score [15] was 1.74 (inactive). For the same compound, the z-score [16] was 1.28 (inactive), the z-score [17] was 0.561 (inactive) and the z-score [18] was 0.678 (inactive). It also gave a z-score [19] of -0.538 and a composite z-score [20] of -0.174.

Compound [N-]=[N+]=Nc1ccccc1[C@H]1OC(c2ccc(OCCCO)cc2)=N[C@@]1(CCS(=O)(=O)c1ccccc1)C(=O)N1CCOCC1 has a z-score [1] of 0.412, a z-score [2] of -0.0376 and a z-score [3] of 0.402. It also gave a z-score [4] of -0.655, a z-score [5] of -0.184 and a z-score [6] of -1.34. The z-score [7] was -0.392 (inactive), the z-score [8] was -0.666 and the z-score [9] was -1.47. For the same compound, the z-score [10] was -0.913 (inactive), the z-score [11] was -0.512 and the z-score [12] was 0.917 (inactive). For the same compound, the z-score [13] was -1.45 (inactive), the composite z-score [14] was 0.499 (inactive) and the z-score [15] was 1.75 (inactive). For the same compound, the z-score [16] was 1.45 (inactive), the z-score [17] was 0.713 (inactive) and the z-score [18] was 0.187 (inactive). The z-score [19] was -1.33 and the composite z-score [20] was 0.389.

For C=CCOC(=O)[C@H]1[C@@H]2C(=O)O[C@@H](c3ccccc3)[C@@H](c3ccccc3)N2[C@@H](c2ccc(OCCOC(=O)[C@H]3C[C@H]4C(=O)N[C@@H](CCCC[N+](C)(C)C)C(=O)N4[C@H]3c3ccc(O)cc3)cc2)[C@]12C(=O)Nc1ccccc12, the z-score [1] was 1.6, the z-score [2] was 0.6 and the z-score [3] was 0.549. It also gave a z-score [4] of 0.419, a z-score [5] of 0.337 and a z-score [6] of -1.12. The z-score [7] was 1.31 (inactive), the z-score [8] was -0.456 and the z-score [9] was -0.0465. The z-score [10] was 0.896 (inactive), the z-score [11] was 0.767 and the z-score [12] was -2.24 (inactive). The z-score [13] was 1.31 (inactive), the composite z-score [14] was -2.24 (inactive) and the z-score [15] was -0.723 (inactive). For the same compound, the z-score [16] was 0.0539 (inactive), the z-score [17] was 0.402 (inactive) and the z-score [18] was 0.0612 (inactive). For the same compound, the z-score [19] was 1.21 and the composite z-score [20] was 0.0325.

With O=C1O[C@H](c2ccccc2)[C@H](c2ccccc2)N2[C@H]1[C@@H](C(=O)N1CCCCCCC1)[C@]1(C(=O)Nc3ccc(C#CC4=CCCCC4)cc31)[C@H]2c1ccc(O)cc1 the z-score [1] was -0.674, the z-score [2] was 1.01 and the z-score [3] was -0.0827. It also gave a z-score [4] of -0.181, a z-score [5] of -0.773 and a z-score [6] of -1.28. The z-score [7] was 0.634 (inactive), the z-score [8] was -0.179 and the z-score [9] was -1.28. The z-score [10] was 0.327 (inactive), the z-score [11] was 0.693 and the z-score [12] was -0.63 (inactive). The z-score [13] was -0.693 (inactive), the composite z-score [14] was -0.744 (inactive) and the z-score [15] was 0.485 (inactive). The z-score [16] was -0.668 (inactive), the z-score [17] was -0.182 (inactive) and the z-score [18] was -1.53 (inactive). The z-score [19] was -0.0437 and the composite z-score [20] was 3.33.

Work on CN1C(=O)C2C=CC(C(O)c3ccc(Br)cc3)N(Nc3ccccc3)C2C1=O (stereo not given) yielded a z-score [1] of 0.622, a z-score [2] of -0.384 and a z-score [3] of 1.17. The z-score [4] was -0.0257, the z-score [5] was -0.119 and the z-score [6] was -3.16. The z-score [7] was -1 (inactive), the z-score [8] was 0.0774 and the z-score [9] was -0.425. The z-score [10] was -0.443 (inactive), the z-score [11] was 0.0752 and the z-score [12] was -0.348 (inactive). The z-score [13] was -0.26 (inactive), the composite z-score [14] was -0.125 (inactive) and the z-score [15] was 0.434 (inactive). The z-score [16] was 0.732 (inactive), the z-score [17] was -0.398 (inactive) and the z-score [18] was -0.413 (inactive). For the same compound, the z-score [19] was 0.296 and the composite z-score [20] was -0.0773.
